The values below come from ChEMBL document CHEMBL3988442, “University of Dundee, Small-Polar-MMV Screening Library” (2021).

For some of these results: Measured potencies and affinities stand elsewhere.

Holding throughout (set-up): scale not given: direction of the effect not stated beside the values
Experiment [1] addresses Protein translocase subunit SecA (Escherichia coli (strain K12)) (UniProt P10408). Description: Assay to Identify E. coli SecA ATPase Inhibitors. It counts as functional. As to conditions: 30 µM.
For experiment [2], the target named is T1, Ubiquitin-activating enzyme e1, putative (Leishmania donovani (strain BPK282A1)) (UniProt E9BSI1).
T1 sequence (whole entry): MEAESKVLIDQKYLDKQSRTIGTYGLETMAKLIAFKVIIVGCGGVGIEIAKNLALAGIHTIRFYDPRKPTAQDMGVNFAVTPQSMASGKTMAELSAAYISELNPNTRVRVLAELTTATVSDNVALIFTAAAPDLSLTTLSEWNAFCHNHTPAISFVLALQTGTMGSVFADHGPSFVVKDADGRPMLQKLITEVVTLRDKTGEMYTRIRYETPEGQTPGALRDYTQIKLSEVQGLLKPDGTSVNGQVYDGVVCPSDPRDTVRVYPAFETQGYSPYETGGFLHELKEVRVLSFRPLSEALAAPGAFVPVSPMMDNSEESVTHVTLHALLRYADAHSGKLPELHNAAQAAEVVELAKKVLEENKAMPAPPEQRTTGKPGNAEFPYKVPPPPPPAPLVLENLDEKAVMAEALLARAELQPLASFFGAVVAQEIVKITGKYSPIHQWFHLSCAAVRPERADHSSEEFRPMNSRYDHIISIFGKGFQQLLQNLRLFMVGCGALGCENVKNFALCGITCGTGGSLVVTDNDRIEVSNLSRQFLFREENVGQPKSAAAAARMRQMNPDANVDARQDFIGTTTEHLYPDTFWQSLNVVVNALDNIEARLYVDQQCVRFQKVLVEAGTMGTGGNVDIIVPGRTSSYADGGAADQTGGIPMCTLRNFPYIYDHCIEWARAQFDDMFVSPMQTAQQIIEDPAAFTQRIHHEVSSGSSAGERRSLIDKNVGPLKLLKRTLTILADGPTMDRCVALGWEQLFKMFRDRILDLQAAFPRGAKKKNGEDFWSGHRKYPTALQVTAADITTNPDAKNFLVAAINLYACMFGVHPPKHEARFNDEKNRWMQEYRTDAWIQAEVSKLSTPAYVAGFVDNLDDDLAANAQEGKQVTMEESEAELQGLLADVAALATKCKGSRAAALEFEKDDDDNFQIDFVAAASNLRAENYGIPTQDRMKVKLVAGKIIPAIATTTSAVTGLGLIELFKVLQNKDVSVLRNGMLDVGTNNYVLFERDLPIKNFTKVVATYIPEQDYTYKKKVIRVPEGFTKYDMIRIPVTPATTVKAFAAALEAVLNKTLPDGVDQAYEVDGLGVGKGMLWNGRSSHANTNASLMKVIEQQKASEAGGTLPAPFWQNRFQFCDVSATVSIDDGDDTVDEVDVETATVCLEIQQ
In words: Leishmania donovani Ubiquitin Activating Enzyme (LdE1). It counts as functional. The conditions noted are these: 30 µM.

The target in experiment [3] is AMP-activated protein kinase, AMPK (Homo sapiens) (UniProt P54646+O43741+P54619+Q9UGJ0+Q9Y478+Q13131+Q9UGI9). In words: AMP-dependent Kinase enzyme assay. An in vitro enzyme assay that detects ADP turnover that is directly proportional to AMPK activity. This uses naive AMPK that is activated during the assay with MK-8722. Type of experiment: functional. The conditions noted are these: 30 µM.

The target in experiment [4] is Sialic acid-binding Ig-like lectin 9 (Homo sapiens) (UniProt Q9Y336). In words: Hs-Siglec9 ALPHAscreen SOP 20170721. As to conditions: 10 µM. (In general: Alpha assays give light when donor and acceptor beads are brought close together.)
The test system of experiment [5] is Trypanosoma cruzi. In words: Trypanosoma cruzi phosphomannomutase and mannose-1-phosphate guanylyltransferase assay. The conditions noted are these: 10 µM. It counts as functional.
Experiment [6] has as its target T2, Arginase-2, mitochondrial (Homo sapiens) (UniProt P78540).
T2 sequence (whole entry): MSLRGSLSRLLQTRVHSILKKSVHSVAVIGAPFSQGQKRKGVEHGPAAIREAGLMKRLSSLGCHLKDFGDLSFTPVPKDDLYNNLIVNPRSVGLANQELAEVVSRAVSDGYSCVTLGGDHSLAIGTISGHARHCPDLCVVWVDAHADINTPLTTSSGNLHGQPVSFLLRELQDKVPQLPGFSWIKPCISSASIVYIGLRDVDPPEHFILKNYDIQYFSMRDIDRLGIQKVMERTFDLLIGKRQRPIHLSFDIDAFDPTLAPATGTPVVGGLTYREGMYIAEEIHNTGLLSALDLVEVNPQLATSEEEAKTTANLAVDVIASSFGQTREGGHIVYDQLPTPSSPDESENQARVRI
In words: in vitro enzyme assay to detect the production of urea directly proportional to the activity of Arginase II. Also: in the data most compounds retested in dose-response had high values. Type of experiment: functional. The conditions noted are these: 33.3 µM.

Experiment [7] deals with T3, Proteasome subunit beta (Trypanosoma cruzi) (UniProt O96673).
T3 sequence (whole entry): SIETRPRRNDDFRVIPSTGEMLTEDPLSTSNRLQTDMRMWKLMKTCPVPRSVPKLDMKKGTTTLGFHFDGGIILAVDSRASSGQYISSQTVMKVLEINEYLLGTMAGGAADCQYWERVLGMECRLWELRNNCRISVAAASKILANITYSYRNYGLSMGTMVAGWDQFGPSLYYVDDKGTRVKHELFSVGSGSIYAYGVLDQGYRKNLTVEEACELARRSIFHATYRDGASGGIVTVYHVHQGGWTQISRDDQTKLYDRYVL
Description: Trypanosoma cruzi proteasome chymotrypsin-like activity (TcProtChymo) assay. Also: in the data most compounds retested in dose-response had high values. Type of experiment: functional. As to conditions: 9.37 µM.

Experiment [8] is filed under the species Homo sapiens. Description: To identify inhibition of the IFN signalling (Jak-Stat) pathway via expression of an eGFP reporter gene under the control of an IFN-stimulated response element (ISRE) containing MxA promoter. Type of experiment: functional. The conditions noted are these: 30 µM. A general note: A reporter such as luciferase makes a cellular process visible.

In experiment [9] the target is T4, Tyrosyl-tRNA synthetase, putative (Trypanosoma cruzi (strain CL Brener)) (UniProt Q4DSP6).
T4 sequence (whole entry): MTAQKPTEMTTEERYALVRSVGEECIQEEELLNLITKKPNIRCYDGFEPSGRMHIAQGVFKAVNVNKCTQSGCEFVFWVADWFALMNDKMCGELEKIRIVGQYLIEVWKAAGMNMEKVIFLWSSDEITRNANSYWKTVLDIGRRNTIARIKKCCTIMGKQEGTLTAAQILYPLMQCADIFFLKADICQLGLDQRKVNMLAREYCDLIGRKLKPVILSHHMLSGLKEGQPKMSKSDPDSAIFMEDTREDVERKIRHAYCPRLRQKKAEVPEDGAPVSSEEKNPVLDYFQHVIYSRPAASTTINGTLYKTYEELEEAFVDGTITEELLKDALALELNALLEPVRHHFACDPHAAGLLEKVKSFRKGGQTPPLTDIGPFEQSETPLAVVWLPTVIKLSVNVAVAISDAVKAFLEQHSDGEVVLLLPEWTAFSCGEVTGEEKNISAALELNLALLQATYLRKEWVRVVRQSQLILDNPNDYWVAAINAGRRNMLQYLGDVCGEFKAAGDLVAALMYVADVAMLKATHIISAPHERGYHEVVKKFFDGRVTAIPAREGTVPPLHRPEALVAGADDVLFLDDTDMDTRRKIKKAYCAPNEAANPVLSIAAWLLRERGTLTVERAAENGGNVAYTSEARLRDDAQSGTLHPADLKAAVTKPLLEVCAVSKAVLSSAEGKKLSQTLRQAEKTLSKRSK
Description: Trypanosoma cruzi tyrosyl tRNA synthetase (TcYRS) _High Tyrosine SOP. Also: in the data most compounds retested in dose-response had high values. It counts as functional. The conditions noted are these: 30 µM.

In experiment [10] the target is T4, Tyrosyl-tRNA synthetase, putative (Trypanosoma cruzi (strain CL Brener)). Description: Trypanosoma cruzi tyrosyl tRNA synthetase (TcYRS) SOP. It counts as functional. The conditions noted are these: 30 µM.
Experiment [11] has as its target Chromo domain-containing protein 1 (Saccharomyces cerevisiae (strain ATCC 204508 / S288c) (Baker's yeast)) (UniProt P32657). In words: ScCHD-1 Enzyme Inhibition Assay. Also: in the data most compounds retested in dose-response had high values. As to conditions: 30 µM. Type of experiment: functional.

Chain of Sialic acid-binding Ig-like lectin 9 (Homo sapiens) (Q9Y336 whole entry): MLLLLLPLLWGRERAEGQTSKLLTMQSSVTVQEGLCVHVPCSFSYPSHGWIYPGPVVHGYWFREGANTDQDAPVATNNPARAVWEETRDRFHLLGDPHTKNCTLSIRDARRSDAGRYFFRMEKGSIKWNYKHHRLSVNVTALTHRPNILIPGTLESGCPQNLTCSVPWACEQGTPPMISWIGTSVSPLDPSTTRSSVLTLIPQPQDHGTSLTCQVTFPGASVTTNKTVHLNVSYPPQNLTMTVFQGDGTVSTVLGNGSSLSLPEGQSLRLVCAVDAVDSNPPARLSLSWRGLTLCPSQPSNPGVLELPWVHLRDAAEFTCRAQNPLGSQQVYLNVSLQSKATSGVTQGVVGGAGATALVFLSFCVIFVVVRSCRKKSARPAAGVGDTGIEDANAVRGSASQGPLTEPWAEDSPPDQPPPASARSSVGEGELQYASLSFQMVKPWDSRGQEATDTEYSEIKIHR
Chain of Chromo domain-containing protein 1 (Saccharomyces cerevisiae (strain ATCC 204508 / S288c) (Baker's yeast)) (P32657 whole entry, the tested form may be a part): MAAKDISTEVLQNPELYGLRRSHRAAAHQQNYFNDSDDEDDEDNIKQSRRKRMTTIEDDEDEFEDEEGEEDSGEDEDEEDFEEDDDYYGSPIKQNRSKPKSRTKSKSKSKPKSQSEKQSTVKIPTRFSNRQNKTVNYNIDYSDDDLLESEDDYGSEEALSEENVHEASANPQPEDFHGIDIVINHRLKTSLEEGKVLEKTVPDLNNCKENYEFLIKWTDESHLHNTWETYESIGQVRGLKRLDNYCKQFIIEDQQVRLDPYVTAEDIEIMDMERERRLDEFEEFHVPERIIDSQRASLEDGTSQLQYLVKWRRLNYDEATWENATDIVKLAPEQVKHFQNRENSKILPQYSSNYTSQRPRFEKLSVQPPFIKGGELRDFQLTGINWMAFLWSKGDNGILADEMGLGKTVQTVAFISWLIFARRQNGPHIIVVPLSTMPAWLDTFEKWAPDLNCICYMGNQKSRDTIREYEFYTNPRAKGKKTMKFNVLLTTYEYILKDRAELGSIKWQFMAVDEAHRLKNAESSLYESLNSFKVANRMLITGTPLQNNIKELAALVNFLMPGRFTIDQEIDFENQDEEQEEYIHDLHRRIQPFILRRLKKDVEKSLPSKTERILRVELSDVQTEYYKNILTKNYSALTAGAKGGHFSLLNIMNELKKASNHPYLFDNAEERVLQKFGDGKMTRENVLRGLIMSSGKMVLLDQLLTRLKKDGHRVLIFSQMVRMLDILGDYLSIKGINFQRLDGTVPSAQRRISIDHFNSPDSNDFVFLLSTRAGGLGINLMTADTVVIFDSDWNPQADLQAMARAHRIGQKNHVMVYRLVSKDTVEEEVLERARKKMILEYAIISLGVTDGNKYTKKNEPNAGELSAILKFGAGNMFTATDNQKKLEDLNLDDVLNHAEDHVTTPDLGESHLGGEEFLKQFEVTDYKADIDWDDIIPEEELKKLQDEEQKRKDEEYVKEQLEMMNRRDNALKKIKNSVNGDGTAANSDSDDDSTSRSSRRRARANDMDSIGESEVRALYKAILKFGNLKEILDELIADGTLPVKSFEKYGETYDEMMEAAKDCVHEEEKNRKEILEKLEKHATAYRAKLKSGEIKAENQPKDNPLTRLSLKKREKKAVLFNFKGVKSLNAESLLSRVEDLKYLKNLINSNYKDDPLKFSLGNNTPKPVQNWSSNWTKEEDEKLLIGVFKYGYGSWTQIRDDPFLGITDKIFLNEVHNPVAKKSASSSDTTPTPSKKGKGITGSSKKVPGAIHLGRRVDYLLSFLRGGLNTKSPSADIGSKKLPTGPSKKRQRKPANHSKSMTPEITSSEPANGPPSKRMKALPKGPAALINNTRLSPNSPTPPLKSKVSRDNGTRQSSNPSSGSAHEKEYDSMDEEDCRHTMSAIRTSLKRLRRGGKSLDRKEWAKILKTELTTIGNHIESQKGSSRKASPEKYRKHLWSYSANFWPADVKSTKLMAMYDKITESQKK
Chain of Protein translocase subunit SecA (Escherichia coli (strain K12)) (P10408 whole entry): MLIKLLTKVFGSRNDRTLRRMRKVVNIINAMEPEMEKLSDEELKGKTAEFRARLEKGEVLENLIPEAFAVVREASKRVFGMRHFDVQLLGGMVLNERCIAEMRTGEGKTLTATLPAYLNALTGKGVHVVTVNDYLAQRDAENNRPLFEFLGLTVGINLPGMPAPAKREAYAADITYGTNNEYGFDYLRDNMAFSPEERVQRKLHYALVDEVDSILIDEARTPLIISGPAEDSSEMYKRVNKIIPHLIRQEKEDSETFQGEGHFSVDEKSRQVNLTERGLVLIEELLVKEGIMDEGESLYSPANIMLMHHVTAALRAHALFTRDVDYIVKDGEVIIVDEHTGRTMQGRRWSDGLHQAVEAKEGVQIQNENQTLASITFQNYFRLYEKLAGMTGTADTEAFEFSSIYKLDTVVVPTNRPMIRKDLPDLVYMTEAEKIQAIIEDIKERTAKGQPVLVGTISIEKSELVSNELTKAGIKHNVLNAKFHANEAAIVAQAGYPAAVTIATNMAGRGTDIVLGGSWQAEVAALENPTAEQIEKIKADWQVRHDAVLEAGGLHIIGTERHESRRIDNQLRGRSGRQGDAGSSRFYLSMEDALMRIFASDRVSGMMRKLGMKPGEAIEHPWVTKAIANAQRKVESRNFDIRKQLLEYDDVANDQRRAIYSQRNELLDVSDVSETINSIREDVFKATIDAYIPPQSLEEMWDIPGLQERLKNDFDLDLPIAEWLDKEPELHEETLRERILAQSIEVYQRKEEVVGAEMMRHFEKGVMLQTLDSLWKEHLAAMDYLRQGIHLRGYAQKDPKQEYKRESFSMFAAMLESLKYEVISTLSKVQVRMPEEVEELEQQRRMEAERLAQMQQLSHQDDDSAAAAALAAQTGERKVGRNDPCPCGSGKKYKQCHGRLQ

As for `CCn1ncc2c1C(COCC1CC1)CN(C(=O)c1cccs1)C2` (stereo not drawn), the Percent Effect is 1.75% in experiment [1]; 24.7% in experiment [2]; -1.43% in experiment [3]; 2.69% in experiment [4]; -0.794% in [5]; -6.39% in [6]. Also, the Percent Effect in [7] is 13.6%; in experiment [8], 21.1%; in [9], 7.29%; in experiment [10], 13.6%; in [11], -3.6%.
`CN(C(=O)c1cccc2[nH]ncc12)C1CCN(c2ccccn2)CC1`: the Percent Effect in [1] is -8.48%; in [2], 7.79%; in experiment [3], -0.81%; in experiment [4] it was -5.52%; in [5], -4.6%; in [6] it was -3.16%. Moreover, the Percent Effect was -4.12% in [7]; 30.5% in experiment [8]; 0.952% in experiment [9]; 2.35% in experiment [10]; -18.1% in experiment [11].
For the compound `CC(Cn1cccn1)NC(=O)Nc1ccc(F)cc1` (stereo not drawn), the Percent Effect in experiment [1] is 0.465%; in experiment [2] it was 6.94%; in [3] it was -0.867%; in [4], -4.43%; in [5] it was -5.15%; in [6], 1.77%. Further, the Percent Effect in experiment [7] was 22.1%; in experiment [8] it was 9.63%; in [9], 1.05%; in experiment [10], 0%; in experiment [11], -1.51%.
On to `O=C(c1ccncn1)N1CCO[C@H]2[C@@H](OCc3cccnc3)CC[C@@H]21`, for which the Percent Effect was -1.55% in experiment [1]; 8% in [2]; -0.169% in experiment [3]; 5.8% in experiment [4]; -3.48% in experiment [5]; -23.8% in experiment [6]. Also, the Percent Effect in experiment [7] was 8.72%; in [8], 2.92%; in experiment [9] it was -6.25%; in experiment [10], 7.5%; in [11], -6.65%.
For the compound `COCCNC(=O)C[C@@H]1COC[C@H]2CN(C(=O)c3cnccn3)C[C@@H]12`, the Percent Effect in experiment [1] is -0.696%; in experiment [2], 8.22%; in [3], -4.71%; in [4], 7.09%; in experiment [5], 6.15%; in experiment [6], 1.6%. The Percent Effect is 11.2% in experiment [7]; 21.4% in [8]; 9.38% in experiment [9]; 13.6% in experiment [10]; -3.17% in experiment [11].
For `CCc1nc(CN2CCCN(C(=O)C(C)COC)CC2)cs1` (stereo not drawn), the Percent Effect was -1.87% in experiment [1]; 26% in [2]; -9.16% in experiment [3]; 1.76% in experiment [4]; 3% in experiment [5]; 3.92% in experiment [6]. Further, the Percent Effect in [7] is 17.2%; in experiment [8] it was 10.8%; in experiment [9], 9.71%; in experiment [10] it was 21.9%; in [11] it was -10.9%.
Regarding `O=C(c1ccco1)N1CCCC1C1CCN(Cc2ccccc2)CC1` (stereo not drawn), the Percent Effect was -3.11% in experiment [1]; 7.89% in experiment [2]; 6.52% in experiment [3]; -0.267% in [4]; -2.24% in experiment [5]; 4.73% in experiment [6]. Further, the Percent Effect was 17.9% in [7]; 8.16% in experiment [8]; 6.38% in [9]; 10.4% in experiment [10]; -2.37% in experiment [11].
In the case of `OC[C@H]1CC[C@]2(CC1)CN(Cc1ccccc1F)Cc1ccccc1O2`, the Percent Effect in experiment [1] is -4.99%; in [2] it was 4.05%; in experiment [3] it was 15.1%; in experiment [4] it was 6.64%; in [5], 4.15%; in experiment [6], 2.55%. For the same compound, the Percent Effect in experiment [7] is 12.6%; in [8] it was 41.4%; in experiment [9], 3.23%; in [10], 14.3%; in [11], -0.993%.
